Test results taken from PubChem BioAssay AID1851 (National Center for Advancing Translational Sciences (NCATS), 2009).
The whole screen tested about 16,000 compounds, of which about 2,600 (16%) were called active. Not shown: some 20% with an inconclusive outcome. Calls come from the whole dose curve; as a rule, active = well fitted curve in the direction sought with a large enough effect; inconclusive = small, poorly fitted or top-dose-only effect, or effect the other way; inactive = no such curve, though single readings can be large or run the other way. Only a sample is shown.

Target: Cytochrome P450 2D6 (Homo sapiens) (UniProt P10635)
Sequence (P10635 whole entry, looked up): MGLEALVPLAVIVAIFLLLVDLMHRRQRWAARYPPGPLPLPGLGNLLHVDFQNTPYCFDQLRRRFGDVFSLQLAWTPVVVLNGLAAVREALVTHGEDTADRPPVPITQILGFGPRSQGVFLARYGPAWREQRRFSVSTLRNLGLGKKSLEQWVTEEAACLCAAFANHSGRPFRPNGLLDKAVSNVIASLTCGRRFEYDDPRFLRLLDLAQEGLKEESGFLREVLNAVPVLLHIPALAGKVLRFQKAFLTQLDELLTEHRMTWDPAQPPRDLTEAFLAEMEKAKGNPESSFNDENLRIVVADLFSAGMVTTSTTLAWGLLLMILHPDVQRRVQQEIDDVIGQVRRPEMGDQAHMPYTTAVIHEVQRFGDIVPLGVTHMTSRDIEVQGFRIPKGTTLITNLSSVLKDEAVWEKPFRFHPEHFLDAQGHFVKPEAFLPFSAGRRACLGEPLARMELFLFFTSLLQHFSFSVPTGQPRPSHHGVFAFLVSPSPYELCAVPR
Assay: Cytochrome panel assay with activity outcomes
Settings: recombinant CYP, pro-luciferin dealkylation, luminescence, p450-cyp2d6; series mostly up to 57.1 µM; activity, negative = inhibition: at the top concentration
% is set by controls: 0 for no effect and ±100 for the full control effect.

Compound | activity, negative = inhibition | AC50
CN(C(=O)Cn1nnc(-c2cccc(C(F)(F)F)c2)n1)C1CCCCC1 | 27.7% (inactive) | 
COC(=O)c1cc2c(ccn2-c2ccc(F)cc2)n1C(C)C | -24.7% (inactive) | 
N#Cc1c2n(c3c(=S)nc[nH]c13)CCCCC2 | 9.17% (inactive) | 
COc1ccc(Cc2n[nH]c(=O)c3ccccc23)cc1OC | 2.51% (inactive) | 
COc1cccc(Nc2ncc3nc(-c4ccccc4)c(=O)n(Cc4cccs4)c3n2)c1 | 11.2% (inactive) | 
O=S(=O)(O)c1nc2ccccc2n1Cc1ccccc1 | -9.7% (inactive) | 
COCCn1c(=O)c(-c2cn(C)c3ccccc23)nc2cnc(Oc3ccc(OC)cc3)nc21 | -4.68% (inactive) | 
COc1ccc(C(=O)n2c(SC)nc3cc4c(cc32)OCCO4)cc1 | -8.26% (inactive) | 
Cc1n[nH]c(=S)n1/N=C/c1ccccc1OCc1ccc(Cl)cc1 | -2.31% (inactive) | 
NC(=O)[C@H]1CC2(CC(c3cccc(NC(=O)c4ccccc4)c3)=NO2)CN1C(=O)[C@H]1CCC(=O)N1 (some centres not stated) | 0.596% (inactive) | 
CC(C)CN(CC#N)CC(C)C | 1.21% [at 11.4 µM] (inactive) | 
N#Cc1cccc(NC(=O)N2CCC3(CC2)CCN(C(=O)c2ccco2)CC3)c1 | -12.3% (inactive) | 
Cc1cccc(CNc2ccnc(-c3ccccc3CN(C)C)n2)c1 |  | 2.51 µM (active)
NNc1nncc2ccccc12 | -9.84% (inactive) | 
CCCC[C@@H]1C[C@H]1C(NC(=O)c1ccccc1)c1ccccc1C(F)(F)F (some centres not stated) | 11.1% (inactive) | 
Cc1cnc(CNc2nc(-c3ccc(C(=O)N(C)C)cc3)nc3ccccc23)cn1 | -18.2% (inactive) | 
CS(=O)(=O)Nc1cccc(-c2nccc(-n3ccnc3)n2)c1 |  | 12.6 µM (active)
CCC(C)NS(=O)(=O)c1ccc(OCC(=O)NCC2CCCO2)cc1 (configuration not stated) | -20.2% (inactive) | 
Cc1ccc(S(=O)(=O)N[C@H](C(=O)O)C(C)C)cc1 | 3.72% [at 11.4 µM] (inactive) | 
O=C(c1cnccn1)N1CCC[C@@]2(CCN(Cc3cc(C(F)(F)F)cc(C(F)(F)F)c3)C2)C1 |  | 3.16 µM (active)
Nc1n[nH]c2ccccc12 | -3.15% [at 11.4 µM] (inactive) | 
COc1cccc(Sc2cc(N3CCOCC3)nc(-c3ccccc3)n2)c1 | -3.46% (inactive) | 
CCOC(=O)N1N=C(c2ccccc2)CC1(O)C(F)(F)F (configuration not stated) | 3.62% (inactive) | 
CCOc1ccc(N(C(=O)/C=C/C(=O)Nc2cc(C)on2)C(C(=O)NC2CCCC2)c2ccccc2C)cc1 (configuration not stated) |  | 14.1 µM (active)
CCCCN1C(=O)CCC(C(=O)O)C1c1ccccc1 (configuration not stated) | -3.9% (inactive) | 
Cn1c(=O)[nH]c(=O)c2c1nc(NCCCO)n2CCCc1ccccc1 | -3.72% (inactive) | 

Compound | activity, negative = inhibition | AC50
CNC(=S)N1CCN(c2cccc(OC)c2)CC1 | -11.4% (inactive) | 
COc1cc(C(=O)NC(=S)Nc2ccc(Cl)c(C(=O)O)c2)cc(OC)c1OC | 1.96% (inactive) | 
CC(C)OC(=O)CN1CCN(C2c3ccccc3-c3ccccc32)CC1 |  | 0.251 µM (active)
CC(OC(=O)Cn1c(C(F)(F)F)nc2ccccc21)C(N)=O (configuration not stated) | 0.379% (inactive) | 
Clc1ccccc1-c1nccc(-n2ccnc2)n1 |  | 7.94 µM (active)
CCNc1ncc2nc(CCc3ccccc3)c(=O)n(CCC#N)c2n1 |  | 0.158 µM (active)
CC(C)NC(=O)N1CC[C@@]2(CCCN(S(C)(=O)=O)C2)C1 | -3.82% (inactive) | 
O=C(CSCc1ccccc1)Nc1cccc(C(=O)Nc2ccccc2C(=O)O)c1 | -0.0467% (inactive) | 
COc1cc(NC(=O)c2cc3ccccc3o2)c(OC)cc1Br | -2.15% (inactive) | 
COC(=O)CN(c1ccc(OC)cc1)S(=O)(=O)c1c(C)noc1C | -8.3% (inactive) | 
Clc1ccc(Cl)c(SCCCN2CCNCC2)c1 |  | 2.51 µM (active)
CCc1nnc2sc(-c3ccc(NC(=O)c4ccco4)cc3)nn12 | -18.1% (inactive) | 
CN1CCc2cc(Cl)c(O)cc2[C@H](c2ccccc2)C1 |  | 0.631 µM (active)
CCOC(=O)N1CCN(c2c(-c3ccccc3)c3cc(Cl)ccc3[nH]c2=O)CC1 |  | 0.355 µM (active)
COc1ccc(NC2=NC(=S)N(c3ccc(C)cc3)C23CCCCC3)cc1 | 23% (inactive) | 
C[C@@H]1/C=C\CC(=O)OC[C@H](C)C(=O)N2CCC[C@@H]2C(=O)OC1 | 7.63% [at 11.4 µM] (inactive) | 
CCOc1ccc(C(F)(F)F)cc1NC(=O)c1ccc(OC)c([N+](=O)[O-])c1 | 11.2% (inactive) | 
CCN1CCN(C(=S)c2ccc(Br)cc2)CC1 |  | 1 µM (active)
O=S(=O)(O)[C@@H](c1ccccc1)[C@@H](O)c1ccccc1 | 4.68% [at 11.4 µM] (inactive) | 
Cc1ccc(Nc2nc(-c3sc(NC(=O)c4cccc(Cl)c4)nc3C)cs2)cc1 | -6.37% (inactive) | 
O=C(CNc1cccc(Cl)c1)c1ccc(Cl)cc1 |  | 0.447 µM (active)
CCCC(=O)n1nc(-c2cccnc2)nc1N | 10.8% (inactive) | 
CCc1ccc(OCC(=O)NC(=S)Nc2ccc(F)cc2)c(Br)c1 | -16.7% (inactive) | 
Cc1noc(C)c1-c1nccc(Nc2ccc(F)cc2)n1 | 4.6% (inactive) | 
COC(Cc1nnc(SC)n1-c1ccc(Cl)cc1)OC | -0.686% (inactive) | 
O=C(/C=C/c1ccc2c(c1)OCO2)NCCSCc1cccc(Cl)c1 |  | 0.355 µM (active)

Compound | activity, negative = inhibition | AC50
Cc1c(N(C)CS(=O)(=O)O)c(=O)n(-c2ccccc2)n1C | 10.2% [at 25.6 µM] (inactive) | 
COC(=O)N1CCC2(CC1)CN(C(=O)Nc1cccc(C#N)c1)C2 | 0.446% (inactive) | 
N#Cc1cccc(-c2cncnc2NCc2cccnc2)c1 | -9.2% (inactive) | 
COCc1nc2c([nH]1)c(=O)n(C)c(=O)n2CC(C)C | 5.94% (inactive) | 
O=C(CN1C(=O)c2ccccc2C1=O)NC1(C(=O)O)CCCC1 | 2.83% [at 11.4 µM] (inactive) | 
CC(C)OP(=O)(OC(C)C)C(NC(=O)c1ccc(Br)cc1)c1ccccc1 (configuration not stated) | 3.63% (inactive) | 
Cc1cnc(CNc2ncncc2-c2ccccc2C#N)cn1 | -2.44% (inactive) | 
CO[C@@H]1COC(=O)CC=C[C@@H](C)[C@@H]2C=C[C@@H](O)[C@@H](COC(=O)C/C=C\[C@H]1C)O2 | 20% [at 11.4 µM] (inactive) | 
CC(C)(C)c1nnc(NC(=O)NS(=O)(=O)c2ccccc2)s1 | -2.56% (inactive) | 
Cc1nnc(SCC(=O)Nc2nccs2)[nH]c1=O | 4.05% (inactive) | 
O=C(CSCc1ccccc1)Nc1ccc(S(=O)(=O)N2CCOCC2)cc1 |  | 6.31 µM (active)
COc1cc2nc(N(C)CCCNC(=O)[C@@H]3CCCO3)nc(N)c2cc1OC | -16% [at 25.6 µM] (inactive) | 
O=c1c(-c2ccccc2)nc2cnc(N3CCNCC3)nc2n1C1CC1 | -8.52% (inactive) | 
O=C(c1cccc(F)c1)N1CCC2(CCCN(c3cccc(-c4ccccc4)c3)C2)CC1 | -11.4% (inactive) | 
COC(=O)C(CCSC)NC(=O)c1cccc([N+](=O)[O-])c1 (configuration not stated) | 11.3% (inactive) | 
O=C(CN1CCN(Cc2ccccc2)CC1)c1ccc(Br)cc1 |  | 1.41 µM (active)
CCOc1ccccc1/C=C(\C#N)C(N)=O | 1.77% [at 11.4 µM] (inactive) | 
NCC(=O)Nc1ccccc1 | -0.269% [at 11.4 µM] (inactive) | 
CCOc1ccc2nc(N3CCCCCC3)sc2c1 |  | 1 µM (active)
CCN(CC(=O)Nc1ccc2c(c1)OCCO2)C(=O)c1cccc(S(=O)(=O)N2CCOCC2)c1 | -15.4% (inactive) | 
COc1ccc(CN2C(=O)c3ccccc3C(/C=N\OCc3ccc(F)cc3)C2=O)cc1 (configuration not stated) | -3.7% (inactive) | 
O=C(O)CN=C1NC2(CCCC2)Cc2ccccc21 | 6.94% (inactive) | 
Cc1ccc(OC(=O)c2cccc(C(=O)Oc3ccc(C)cn3)n2)nc1 | -6.82% (inactive) | 
O=c1c(-c2cccc(Cl)c2)nc2cncnc2n1C1CC1 | -3.44% (inactive) | 
C(/C=C/c1ccco1)=N/N1CCN(c2ccccc2)CC1 | -7.09% (inactive) | 
Cc1noc(C)c1-c1cc(NCc2ccccc2)ncn1 | -7.96% (inactive) | 

Compound | activity, negative = inhibition | AC50
CC(C)c1nc2oc3ccccc3c(=O)c2c(=O)n1-c1ccccc1 | 1.39% (inactive) | 
COC(=O)C1(C)C=C2C(=C(c3ccccc3)C(=O)C2C)CN1 (configuration not stated) | -6.51% (inactive) | 
Cc1ccc(NC(=O)Cn2nc([N+](=O)[O-])c(Br)c2C)cc1C | -22.2% (inactive) | 
CC1(C)N=C(N)N=C(N)N1c1cccc(OCc2cccc(N)c2)c1 |  | 2.51 µM (active)
C/C(=N\NC(=O)Cc1ccc(Cl)cc1)c1ccccn1 | -7.28% (inactive) | 
COC(=O)N1CCC2(CCN(Cc3nccs3)CC2)CC1 | 1.21% (inactive) | 
Nc1ncnc2c1ncn2C1CCCC1 | 8.79% (inactive) | 
CCOc1c2ccc(C(=O)NCc3ccco3)cc2nn1CC | -22.5% (inactive) | 
Cc1cc(C(=O)OC2CCOC2=O)c2ccccc2n1 (configuration not stated) | -0.0965% (inactive) | 
CC[C@H]1C2=C3C(CC[C@H]4C(OCc5ccc(F)cc5C(F)(F)F)OC[C@](C)([C@@H]34)N(C(=O)OC(C)(C)C)C2)C2COC(=O)OCC21 (some centres not stated) | -12.1% (inactive) | 
COCC(=O)N1CCC2(CC1)CCN(C(=O)Nc1ccc(OC)cc1)CC2 | 2.51% (inactive) | 
O=C(Nc1ccccc1C(=O)O)c1ccc2ccccc2n1 | 18.1% (inactive) | 
COc1ccc(CCNC(=O)Cn2cnc3c2c(=O)n(C)c(=O)n3C)cc1OC | 2.41% (inactive) | 
N[C@@H](CS(=O)O)C(=O)O | 10.8% (inactive) | 
COc1ccc(NC(=O)c2cc(C(C)C)on2)cc1OC | -22.8% (inactive) | 
OCCCCNCc1ccc(OCc2ccccc2Cl)cc1 |  | 3.55 µM (active)
Cc1ccccc1-c1cc(C(=O)Nc2nc3c(s2)CCCC3)c2ccccc2n1 | -6.95% (inactive) | 
COc1ccc(-c2nn(-c3ccccc3)cc2/C=N/NC(=O)c2ccc(Br)o2)cc1 | 0.403% (inactive) | 
CCCCN=C1N/C(=C\c2ccco2)C(=O)N1c1ccccc1 | -29.6% (inactive) | 
COc1cccc(/C=c2/s/c(=C(\C#N)C(=O)N3CCOCC3)n(-c3ccccc3)c2=O)c1 | 21.4% (inactive) | 
CN1C(C(=O)Nc2ccccn2)=C(O)c2sccc2S1(=O)=O | 13.5% [at 25.6 µM] (inactive) | 
O=c1[nH]c2cc(Cl)ccc2c(O)c1-c1ccc(Oc2ccccc2)cc1 | -10.3% (inactive) | 
O=C(NCCCN1CCCCCC1)[C@@H](c1ccccc1)C1CCCCC1 |  | 0.631 µM (active)
CCNc1nnc(-c2ccncc2)s1 | -6.69% (inactive) | 
